Laboratory results published in PubChem BioAssay AID463229 (Broad Institute, 2010).
The campaign covered roughly 2,300 compounds. About 2,100 (91%) were called active.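 How the source made its calls: active means compounds raising the signal whose fitted half-maximal concentration is at or below their top tested dose (cut at about 25 µM in these data); inconclusive means flat fit at 30 to 70% activity, or a poor fit; inactive means the rest.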 The set was probably picked from earlier hits. Only a sample is shown. Entries with a potency or affinity are not part of this list.

Assay: ATP level change in INS-1E without cytokines, dose response, counter-screen for beta-cell apoptosis protection project, INS-1E rat cells, ATP luminescence, cherry pick (AID 463229)
Settings: INS-1E rat beta cells, no cytokines, CellTiter-Glo ATP, 48 h; series mostly up to 26 µM
For CCOc1ccc(/C=N/Nc2ccc(Cl)nn2)c(O)c1, the outcome was “inactive”. In the case of Cc1cc(C)nc(OC(=O)c2ccc(Cl)cc2Cl)n1, the outcome is reported as “inactive”. For Cc1ccc(C(=O)O/N=C/c2c(N3CCOCC3)n(C)c3ccccc23)cc1, the outcome was “inactive”. With Cc1ccc2c(C)ccc(O)c2n1 the outcome was “inactive”. With CCCNC(=O)c1c(N)n(-c2cccc(OC)c2)c2nc3ccccc3nc12 the outcome was “inactive”. For CC(=O)Nc1ccc(C2=CC(=O)C[C@H](c3ccc4c(c3)OCO4)C2)cc1, the outcome was “inactive”. In the case of FC(F)(F)c1ccccc1NC(=S)N1CCc2ccccc2C1, the outcome is reported as “inactive”. For Fc1ccc(Oc2nc(-c3ccccn3)nc3ccccc23)cc1, the outcome was “inactive”. With O=C(CCCN1C(=O)/C(=C/c2ccccc2)SC1=S)NCCCn1ccnc1 the outcome was “inactive”. For O=[N+]([O-])c1ccc(/C=N/Nc2ccnc3cc(Cl)ccc23)o1, the outcome was “inactive”. For CC1(C(=O)OCC(=O)N2c3ccccc3Sc3ccccc32)CC1(Cl)Cl (stereo unspecified), the outcome was “inactive”. In the case of Nc1ccc2nn(-c3cccc4ccccc34)nc2c1, the outcome is reported as “inactive”. In the case of CC(=O)Cc1cc(O)c2ccccc2c1OC(=O)c1ccc(Br)cc1, the outcome is reported as “inactive”. In the case of Cc1cc2cc(CN3C(=O)c4ccccc4C3=O)ccc2n1C, the outcome is reported as “inactive”. With Cc1ccc(NC(=O)c2c(-c3c(F)cccc3Cl)noc2C)cc1F the outcome was “inactive”. For O=C1/C(=N\S(=O)(=O)c2cccs2)C([n+]2ccc(CCCc3ccccc3)cc2)=C([O-])c2ccccc21, the outcome was “inactive”. With CC(C)(C)c1cc[n+](C2=C([O-])c3ccccc3C(=O)/C2=N\S(=O)(=O)c2ccccc2)cc1 the outcome was “inactive”. For Cc1ccccc1Nc1c(-c2ccccn2)nc2c(C)cccn12, the outcome was “inactive”. For COc1cc(NC2CCCCC2O)c2nc(-c3ccc(Cl)cc3)ccc2c1 (stereo unspecified), the outcome was “inactive”. With COc1ccc(NC(=O)CN(C)C(=O)/C=C/c2ccc(S(=O)(=O)N3CCCCCC3)cc2)cc1 the outcome was “inactive”. With CC(C)C[C@H]1CN=C(Nc2ccccc2)N1CCC(C)c1ccccc1 (stereo partly specified) the outcome was “inactive”. In the case of CCC(CC)C(=O)c1c[nH]c(C(=O)NCc2ccccn2)c1, the outcome is reported as “inactive”. In the case of O=C(Cc1ccc([N+](=O)[O-])cc1)Nc1cccnc1, the outcome is reported as “inactive”. In the case of Cc1ccc(C)c(NS(=O)(=O)c2ccc(OCC(=O)NCc3cccnc3)cc2)c1, the outcome is reported as “inactive”. For O=C(NNC(=O)c1ccccc1OCc1ccccc1)c1ccccc1O, the outcome was “inactive”. In the case of C/C(=N\NC(N)=S)c1ccncc1, the outcome is reported as “inactive”. For C/C(Cn1nnc([N+](=O)[O-])n1)=N\NC(=O)c1ccccc1Cl, the outcome was “inactive”. With Clc1ccc(SCc2cc(N3CCOCC3)nc(-c3ccccn3)n2)cc1 the outcome was “inactive”. In the case of CCN(CC)C(=O)C1CCCN(C(=S)Nc2cccc3ccccc23)C1 (stereo unspecified), the outcome is reported as “inactive”. For CC(C)(C)C(=O)NC(Nc1cccc2cccnc12)C(Cl)(Cl)Cl (stereo unspecified), the outcome was “inactive”. In the case of CCCOc1ccc2c3c(c(=O)oc2c1OCCC)CCCC3, the outcome is reported as “inactive”. In the case of COc1ccc(/C=N/N2CCN(Cc3ccccc3)CC2)cc1, the outcome is reported as “inactive”. For C/C(=N\Nc1nc(C)cc(-c2ccccc2)n1)c1ccc(F)cc1, the outcome was “inactive”. In the case of C/C(=N\Nc1nc(C)cc(-c2ccccc2)n1)c1ccccc1, the outcome is reported as “inactive”. In the case of C=CC[C@@H](CC(=O)N(CCO)Cc1ccccc1)C(=O)N[C@H](COC(=O)[C@@H](CC=C)CC(=O)OC(C)(C)C)c1ccccc1, the outcome is reported as “inactive”. For Cc1cc(C)n(-c2nc(NC(C)(C)C)nc(NC(C)(C)C)n2)n1, the outcome was “inactive”. For NNC(=S)Nc1ccc(OC(F)(F)F)cc1, the outcome was “inactive”. With COC(=O)c1sccc1S(=O)(=O)Nc1ccc(N2CCCCC2)cc1 the outcome was “inactive”. For COc1ccc(NC(=O)N(C)C[C@H]2Oc3c(NS(=O)(=O)c4ccc(F)cc4)cccc3C(=O)N([C@H](C)CO)C[C@@H]2C)cc1, the outcome was “inactive”. For c1ccc(-c2nnc(CSc3ccc4c(c3)OCCO4)o2)cc1, the outcome was “inactive”. With Fc1cccc(Cl)c1-c1nnc2ccc3ccccc3n12 the outcome was “inactive”. For Nc1ccc(Nc2ccccc2)cc1, the outcome was “inactive”. With CCN(CC)S(=O)(=O)c1cccc(NC(=O)c2cc(-c3cccs3)nn2-c2ccccc2)c1 the outcome was “inactive”. In the case of Cc1ccc(S(=O)(=O)Nc2ccc(C(OC(=O)c3ccccc3[N+](=O)[O-])(C(F)(F)F)C(F)(F)F)cc2)cc1, the outcome is reported as “inactive”. With c1ccc(N2CCN(CC3CCCCC3)CC2)cc1 the outcome was “inactive”. For CCCCOC(=O)c1ccc(NC(c2ccc(C)cc2)P(=O)(OC)OC)cc1 (stereo unspecified), the outcome was “inactive”. For COc1ccc(C2CC(c3cccc(C)c3)n3nc(N)nc3N2)cc1 (stereo unspecified), the outcome was “inactive”. For Cc1ccc(C2CC(c3cccc(C)c3)n3nc(N)nc3N2)cc1 (stereo unspecified), the outcome was “inactive”. For CCOC(=O)CSc1nc2c(c(=O)[nH]1)C(C)(CC)Cc1ccccc1-2 (stereo unspecified), the outcome was “inactive”. In the case of O=C(O)c1ccc(/C=C2\SC(=S)N(Nc3ccccc3)C2=O)cc1, the outcome is reported as “inactive”. For CN1N=C(C(C)(C)C)CSC1=Nc1ccccc1, the outcome was “inactive”. With CC(=O)c1c(C)n(CC(=O)NCc2ccco2)c2ccccc12 the outcome was “inactive”. With Cc1ccc(N2C(=O)CSC2c2cccnc2)c(Cl)c1 (stereo unspecified) the outcome was “inactive”. For CN(C)c1ccc(NC(=S)NC23CC4CC(CC(C4)C2)C3)cc1, the outcome was “inactive”. With COc1ccccc1NS(=O)(=O)c1cccc(NC(=O)c2[nH]c(C)c(C(C)=O)c2C)c1 the outcome was “inactive”. In the case of O=C(CC1CC2CCC1C2)NCCc1ccc(Cl)cc1 (stereo unspecified), the outcome is reported as “inactive”. With CNC(=S)N(Cc1cccs1)Cc1cc2cc(OC)c(OC)cc2[nH]c1=O the outcome was “inactive”. In the case of CCN(CC)c1ccc(N=Cc2ccccc2[N+](=O)[O-])cc1, the outcome is reported as “inactive”. In the case of CC1CC(=O)N(c2ccc(Br)cc2)C(=O)C1, the outcome is reported as “inactive”. In the case of Cn1cccc1/C=N/NC(=O)Cc1cccs1, the outcome is reported as “inactive”. In the case of CCOC(=O)c1sc(SC)c2c1CCC/C2=N/OC, the outcome is reported as “inactive”. In the case of COc1cnc(-c2ccccn2)nc1N(C)c1ccccc1, the outcome is reported as “inactive”. For O=C(CCCCC(=O)Nc1ccc(F)cc1F)Nc1ccc(F)cc1F, the outcome was “inactive”. With C/C(=N\Nc1nc(-c2ccccn2)nc2ccccc12)c1ccc(F)cc1 the outcome was “inactive”. For O=C(c1ccc(F)c(S(=O)(=O)N2CCOCC2)c1)N1CCN(c2ccc(F)cc2)CC1, the outcome was “inactive”. With CC1=C(C(=O)OCCNC(=O)c2ccccc2O)C(c2ccccc2[N+](=O)[O-])C(C(=O)OCC2CCCO2)=C(C)N1 (stereo unspecified) the outcome was “inactive”. In the case of COc1ccc(CN(C)C(=O)c2ccc(NS(=O)(=O)c3ccc(F)cc3)cc2)c(OC)c1OC, the outcome is reported as “inactive”. For CC[C@@H]1C/C=C\Cc2ccccc2[C@H](C(=O)C[C@@H](O)CC(C)=O)OC1=O, the outcome was “inactive”. In the case of N#Cc1ccc(-c2csc(NNC(=O)c3ccccc3)n2)cc1, the outcome is reported as “inactive”. With CCn1c(=O)c(C(=O)Nc2ccccn2)c(O)c2ccccc21 the outcome was “inactive”. For COc1ccc(CN2CCN(CCSc3ccc(C)cc3)CC2)c(OC)c1OC, the outcome was “inactive”. In the case of CCOC(=O)C1(Cc2cccc(Cl)c2)CCCN(C(=O)c2ccc(COC)s2)C1 (stereo unspecified), the outcome is reported as “inactive”. In the case of CN(C)CCCNc1cc(C(C)(C)C)nc2c(-c3ccccc3)cnn12, the outcome is reported as “inactive”. With Cc1ccc2c(c1)Sc1c(ccc3ccccc13)N2 the outcome was “inactive”. With COc1ccc(C(=O)c2c(C)c3ccccc3n2CC(O)CNC(C)C)cc1 (stereo unspecified) the outcome was “inactive”. With COc1ccc(S(=O)(=O)Nc2ccc(O)c3ccccc23)cc1 the outcome was “inactive”. For CN(Cc1ccccc1)C(=O)c1nc2ccccn2c1CN1CCCC1c1nccs1 (stereo unspecified), the outcome was “inactive”. With CCn1c(=O)c([N+](=O)[O-])c(N2CCN(Cc3ccc4c(c3)OCO4)CC2)c2ccccc21 the outcome was “inactive”. In the case of COc1ccc(N2CC(C(=O)N3CCN(c4ccccc4F)CC3)CC2=O)cc1 (stereo unspecified), the outcome is reported as “inactive”. In the case of Cc1occc1C(=O)N1CCCC(N2CCN(c3cccc(C(F)(F)F)c3)CC2)C1 (stereo unspecified), the outcome is reported as “inactive”. With O=C(C(Sc1ccccc1)c1ccccc1)N1CCN(c2ccccc2F)CC1 (stereo unspecified) the outcome was “inactive”. With CC#CC[N+](C)(C)CCCCCCCC the outcome was “inactive”. In the case of OCCN1CCN(C2Cc3cc(Cl)ccc3Sc3ccc(Cl)cc32)CC1 (stereo unspecified) (tested in a mixture with another compound), the outcome is reported as “inactive”. In the case of O=[N+]([O-])c1cccc(/C=N/n2cnnc2)c1, the outcome is reported as “inactive”. For CC(C)NC(=S)NC(c1ccccc1)(c1ccccc1)c1ccccc1, the outcome was “inactive”. With CC1CCN(C(=O)CCNS(=O)(=O)c2ccc(Br)cc2)CC1 the outcome was “inactive”. With COc1ccc(Br)cc1CN(C)CC(=O)NCc1ccc(F)cc1 the outcome was “inactive”. With Cc1nn(-c2ccccc2)c(C)c1NC(=O)COc1ccc(Br)cc1Cl the outcome was “inactive”. In the case of CCSC1=NCCN1C(=O)C(C)(C)Oc1ccc(Cl)cc1, the outcome is reported as “inactive”. With Cc1cccc(C)c1NC(=O)CNC(=O)c1c(C)nn(C)c1Cl the outcome was “inactive”. With Cc1cccc(NC(=S)Nc2ccc3cn[nH]c3c2)c1 the outcome was “inactive”. In the case of NC(=S)N/N=C/c1c(O)ccc2ccccc12, the outcome is reported as “inactive”. In the case of Cc1ccc(O)c(/C=N/NC(=O)c2[nH]ncc2Br)c1, the outcome is reported as “inactive”. In the case of COc1ccc(N(C)S(=O)(=O)c2cccc(C(=O)Nc3nc(C)c(C(C)=O)s3)c2)cc1, the outcome is reported as “inactive”. With O=C(c1ccco1)c1coc2c1cc(O)c1ccccc12 the outcome was “inactive”. With Cc1ccc2c(C)nc(Nc3nc(CSc4nc5ccccc5[nH]4)cc(=O)[nH]3)nc2c1 the outcome was “inactive”. In the case of Cc1ccc(C(=O)N/C(=C\c2ccc(-c3ccccc3[N+](=O)[O-])o2)C(=O)NCCCN2CCOCC2)cc1, the outcome is reported as “inactive”. For C=CCN1C(=O)N/C(=C/c2ccc(N3CCOCC3)o2)C1=O, the outcome was “inactive”. For C[C@H](CO)N1C[C@H](C)[C@@H](CN(C)C(=O)NC2CCCCC2)Oc2c(NC(=O)Nc3ccc(C(F)(F)F)cc3)cccc2C1=O, the outcome was “inactive”. For COc1ccc(S(=O)(=O)N2CCNCC2)cc1OC, the outcome was “inactive”. In the case of CCOC(=O)C(NCCc1ccc(F)cc1)(NC(=O)CC)C(F)(F)F (stereo unspecified), the outcome is reported as “inactive”. With Cc1cc(C)cc(OCCCn2ccnc2)c1 the outcome was “inactive”. For O=c1[nH]c(NCCCO)nc2c1C1(CCCC1)Cc1ccccc1-2, the outcome was “inactive”. For Nc1ccc(Nc2ccc([N+](=O)[O-])cc2[N+](=O)[O-])cc1, the outcome was “inactive”. For COc1ccccc1NCC(=O)N/N=C/c1c(O)ccc2ccccc12, the outcome was “inactive”. In the case of C/C(N)=C(/C#N)C(=O)COC(=O)c1cc(-c2ccc(C)cc2)nc2ccccc12, the outcome is reported as “inactive”.
